# Assay outcomes from PubChem.
# USP1 inh = blocks the human USP1/UAF1 deubiquitinase complex | O94782 | recombinant USP1/UAF1, Ub-Rhodamine cleavage fluorescence | Potency, µM (top dose mostly 57.1 µM), most hits filed as inhibitors | hit rate 0.23% among 390,000; also: nearly all actives have a fitted effect of over 60% in size
# Target sequence (O94782 whole entry, looked up): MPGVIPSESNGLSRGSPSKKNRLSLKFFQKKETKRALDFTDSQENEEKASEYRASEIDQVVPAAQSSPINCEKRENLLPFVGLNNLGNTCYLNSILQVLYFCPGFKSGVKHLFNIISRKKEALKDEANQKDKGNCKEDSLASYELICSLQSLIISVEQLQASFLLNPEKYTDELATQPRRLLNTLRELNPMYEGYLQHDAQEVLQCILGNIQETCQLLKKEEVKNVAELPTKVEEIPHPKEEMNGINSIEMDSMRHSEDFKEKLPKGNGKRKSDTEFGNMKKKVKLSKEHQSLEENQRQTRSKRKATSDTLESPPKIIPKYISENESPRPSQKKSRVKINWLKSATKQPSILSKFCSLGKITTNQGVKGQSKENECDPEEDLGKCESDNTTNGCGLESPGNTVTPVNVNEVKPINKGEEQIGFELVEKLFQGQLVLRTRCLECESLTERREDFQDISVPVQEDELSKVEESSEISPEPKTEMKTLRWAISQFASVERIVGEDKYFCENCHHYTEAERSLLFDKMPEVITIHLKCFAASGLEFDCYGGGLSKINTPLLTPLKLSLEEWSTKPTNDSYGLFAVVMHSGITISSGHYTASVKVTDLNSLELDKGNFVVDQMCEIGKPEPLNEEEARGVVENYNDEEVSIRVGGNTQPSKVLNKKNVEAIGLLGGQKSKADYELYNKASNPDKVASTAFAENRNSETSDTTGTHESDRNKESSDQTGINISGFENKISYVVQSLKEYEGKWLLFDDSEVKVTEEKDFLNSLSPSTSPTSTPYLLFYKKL
#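 USP1/UAF1 complex (1 nM) preincubated 15 min at room temperature with compound, then Ub-Rho substrate (150 nM final) added. Kinetic fluorescence at 480/540 nm over 6 reads at 60 s intervals; 50 mM HEPES pH 7.8, 0.5 mM EDTA, 0.1 mg/ml BSA, 1 mM TCEP, 0.01% Tween-20.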
# ATXN viability = reduces viability in counter-screen for ATXN expression inhibitors; S2 cells (HEK-293 line with an ATXN2-luciferase reporter) viability, CellTiter-Fluor protease fluorescence, 24 h; hit rate 0.49% among 400,000; Potency, µM (doses to about 56.7 µM), actives largely listed as cytotoxic; AID 651635; also: nearly all actives have a fitted effect of over 40% in size
# IL-1B inflam inh = inflammasome signaling inhibition, IL-1 beta readout; THP-1 LPS/ATP IL-1B secretion, AlphaLISA, 16 h; active compounds read low; hit rate 4.7% among 360,000; activity change, % at 57.5 µM; AID 743279; in the data active = activity change below about -50%; inconclusive = mostly about -30% to -49%
#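 Secreted IL-1B measured by AlphaLISA bead assay after 16 h compound exposure of THP-1 cells; compounds (final up to 57.5 uM) added 1 h before LPS (250 ng/mL) and ATP (1.25 mM) stimulation; lower signal means less secretion.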
# USP2a block = blocks human ubiquitin-specific protease USP2a; USP2 core, Ub-CHOP2 coupled fluorogenic reporter, 485/531; hit rate 0.01% among 330,000; Potency, µM (titrated, usually from 38.3 µM), hits mostly inhibitors
#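 Cell-free coupled assay: 10nM USP2 core preincubated 30min RT with compound in Tris-HCl pH 8.0/CaCl2/CHAPS buffer, then 25nM Ub-CHOP2 and 25nM reporter substrate; fluorescence (Ex 485/Em 531) read after 60min RT, normalized to NEM inhibition, concentration-response curves fitted.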
# ATXN2 expr inh = reduces ATXN2 reporter expression in HEK-293 cells; HEK-293 ATXN2-luciferase reporter, luminescence, 24 h; Potency, µM (series often up to 57 µM), actives largely listed as inhibitors; hit rate 0.72% among 360,000; also: nearly all actives have a fitted effect of over 55% in size
#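 ATXN2-luciferase reporter cells (luciferase flanked by upstream and downstream ATXN2 gene portions) were treated 24 h at 37 °C with compounds at up to 57 uM. SteadyGlo luminescence gave expression; GF-AFC fluorescence gave viability.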
# A number is an active result; - = inactive; ? = inconclusive; . = not tested or not shown; ! = not active in a repeat. The list is not random: actives were taken first. Their share in the collection is about 4.8%. Unless noted, calls follow the shape of the dose curve; as a rule, active = well fitted curve in the direction sought with a large enough effect; inconclusive = small, poorly fitted or top-dose-only effect, or another doubt; inactive = no such curve, though single readings can be large; an effect the other way counts as inactive or inconclusive.
SMILES,USP1 inh,ATXN viability,IL-1B inflam inh,USP2a block,ATXN2 expr inh
CC(=O)N1CCc2cc(S(=O)(=O)NC(Cc3ccccc3)C(=O)Nc3cccc(C)c3)ccc21 (centres undefined),-,-,.,.,-
CCN1C(=NCc2cccc(Cl)c2)N[C@@H](c2cccc(F)c2)C(C(=O)OC)=C1C,?,?,-69.7,-,?
O=C(Nc1ccc(Oc2c(F)c(F)c(F)c(F)c2F)cc1)OC1CCN2Cc3ccccc3N=C12 (centres undefined),-,?,-95,-,?
O=C(CCl)NC(Cc1ccccc1)c1ccccc1 (centres undefined),-,?,-95,-,?
CC(=O)Nc1sc2c(c1-c1nc3ccccc3s1)CCN(C(C)C)C2,-,?,-105.1,?,5.32µM
COc1cccc(CNC(=O)c2cccc(N3CCCS3(=O)=O)c2)c1,-,-,.,.,-
CC(=NNC(=S)N1CCCCCC1)c1cccc2cccnc12,-,?,-101,.,?
O=S(=O)(c1ccc2c(c1)C(=NO)c1cc(S(=O)(=O)N3CCCCC3)ccc1-2)N1CCCCC1,-,3.5µM,-85,-,3.5µM
CCN(c1ccccc1)c1nc(=O)c2cccnc2s1,-,.,-,-,-
CC(C)(C)OC(=O)NCCc1nnc(SCc2ccccc2Cl)o1,-,-,-,-,-
CN(CC(=O)NCCCc1ccccc1)Cc1ccc(Br)cc1,?,-,-,-,-
COc1ccc(CN2CCC3(CC2)c2ccccc2[C@@H](NC(=O)c2ccco2)[C@@H]3OC)c(O)c1,.,-,.,.,.
CC(=O)N1CCn2c3c(c(=O)c4cc(C)ccc42)CCC31 (centres undefined),32µM,-,-,-,-
COc1ccc(C(=O)C2CCCN(C(=O)c3cccnc3SC)C2)c(C)c1 (centres undefined),-,-,-70,-,-
COc1cccc2c1C(=O)c1ccc3ccccc3c1C2=O,-,-,-,-,-
O=C(NCC(=O)N1CCC(Cc2ccccc2)CC1)c1ccc(Cl)cc1,-,-,-52,-,-
COc1ccccc1C(=O)NC(C)c1cccc2ccccc12 (centres undefined),-,-,-,-,-
COc1ccc(-c2ccc(=O)n(Cc3ccccc3)n2)cc1,-,?,-,-,.
O=C(N/N=C/C(Cl)=C\c1ccccc1)c1cnccn1,-,-,-82,-,-
N#C/C(=C\c1ccc[nH]1)C(=O)Nc1ccccc1[N+](=O)[O-],-,-,-,-,-
O=C(Nc1cccc(F)c1)c1cc(S(=O)(=O)NCCC2=CCCCC2)ccc1F,-,?,-61,-,-
NS(=O)(=O)c1ccc(CCNCc2ccccc2OCc2ccc(Cl)cc2)cc1,-,-,-81,-,?
CCCCc1ccc(Nc2nc(CCC)cc(=O)[nH]2)cc1,-,.,-104.7,-,?
Cc1cnc(C)c(Nc2nc(C(N)Cc3ccc(Cl)cc3)cs2)n1 (centres undefined),.,-,-,.,?
Cc1ccccc1S(=O)(=O)Cc1ccc(C(=O)N2CCN(c3cccc(C)c3C)CC2)o1,-,17.8µM,-,-,12.6µM
SMILES,USP1 inh,ATXN viability,IL-1B inflam inh,USP2a block,ATXN2 expr inh
Cn1c(=O)c2c(-c3ccccc3Cl)n(-c3cc(Cl)ccc3O)cc2n(C)c1=O,-,.,.,.,.
CC(=O)Nc1ccc(SC[C@H](Cc2ccccc2)N2CC[C@@H](C(C)(C)C)CCC2=O)cc1,?,32µM,-59,-,?
COc1cc(C)c(CN2CCN(C(C)C(=O)NC(C)c3ccccc3)CC2)cc1OC (centres undefined),-,-,-,-,-
O=C(NN=C(c1ccccc1)c1ccccc1)C(CCl)C1CCCCC1 (centres undefined),-,-,-,-,-
CCOc1ccc(C(c2c(NC(=O)c3ccccc3)sc(C)c2C)N2CCN(C)CC2)cc1 (centres undefined),-,?,-62,-,-
Cc1ccc2nc(-c3ccccn3)c(Nc3ccccc3C)n2c1,-,?,-,-,4.5µM!
COc1ccc(Cl)cc1C(=O)Nc1ccc(NC(=O)C(C)C)cc1,-,-,-60,-,-
CSc1ccccc1C(=O)NCC1Cc2cccc(-c3ncccc3C)c2O1 (centres undefined),.,-,.,.,.
COc1ccc(/C=C/C(=O)c2c(O)cc(C)oc2=O)c(OC)c1,-,-,-,-,-
O=C(CSC1=NCCS1)Nc1nc2ccccc2s1,-,-,-74,-,-
CCC(C)C(C(=O)OCC[N+](C)(CC)CC)c1ccccc1 (centres undefined),.,-,.,.,.
Cn1nc(C(=O)Nc2ccccc2Cl)cc1C(=O)Nc1ccccc1Cl,-,-,-55,.,.
CCCCn1c(Oc2cccc(C(=O)OC)c2)nc2c1c(=O)n(C)c(=O)n2C,-,-,.,.,-
CCC(CC)[C@H](NC(C)=O)[C@@H]1[C@H](O)[C@@H](C(=O)O)C[C@@H]1N=C(N)N,.,.,.,.,-
COc1ccc(S(=O)(=O)N2CCN(C/C=C/c3ccccc3)CC2)cc1F,-,-,-65.0,-,-
CN1/C(=C\C(=O)c2cccnc2)C(C)(C)c2ccccc21,-,.,-,-,.
COc1ccc(S(=O)(=O)Nc2ccc(O)c3ccccc23)cc1,?,20µM,-,-,?
CC(C)Cc1ccc(C(C)C(=O)OCc2ccccn2)cc1 (centres undefined),.,-,.,.,-
O=C1CC(=O)OC(c2ccc([N+](=O)[O-])cc2)O1,-,?,-55,.,.
CCn1nc(C)cc1C(=O)n1nc(C)c(Sc2ncccn2)c1C,-,-,-,-,-
Cc1nc2c(nc1C)C(=O)c1ccccc1C2=O,?,?,-,.,?
O/N=C/c1ccc2cccc(OCc3ccccc3)c2n1,-,-,-,-,-
O=C(NCCc1nc(-c2ccccc2)cs1)c1ccc(Br)cc1,-,-,-77,-,-
O=C(NCc1ccccc1)c1cc(C2CCCN(C(=O)C3CCCCC3)C2)on1 (centres undefined),.,-,-,.,-
